CHT PAM: CHT positive allosteric modulators, primary screen, cell-based, membrane potential dye, choline EC20; hit rate 0.49% among 310,000; High affinity choline transporter 1 (Homo sapiens), Q9GZV3; CHT-expressing cells; stronger effect = higher value; LV-AA mutant CHT in HEK293 cells; B-score at 10 µM; AID 488977, 2010;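 active means initial fluorescence not abnormally high and integrated response B-score, plate-corrected, over 3 SD above library mean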
TMEM16A act: TMEM16A chloride channel activators or potentiators, primary screen, cell-based, HTS; Anoctamin-1 (Mus musculus), Q8BHY3; HEK293 TMEM16A/YFP-H148Q/I152L, iodide quench fluorescence; stronger effect = lower value; B-score at 10 µM; hit rate 0.3% among 340,000; AID 623877, 2012;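 active means fluorescence-ratio B-score plate-corrected deviation score at least 3 library SD below zero, with starting fluorescence score within 5 deviations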;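 further: channel opened by trigger with iodide after compound preincubation; score built on the fluorescence ratio of max minus min over baseline; more negative score means more quench and so TMEM16A activation or potentiation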
CHT inh: inhibitors of human choline transporter CHT; High affinity choline transporter 1 (Homo sapiens), Q9GZV3; B-score at 10 µM; AID 488975, 2010; CHT-expressing cells, membrane potential dye, choline response; stronger effect = lower value; hit rate 0.86% among 310,000;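 active means B-score over 3 SD under the library average, and starting fluorescence ratio not unusually high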;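 further: choline stimulus applied at its EC90 after an EC20 pre-addition; B-score computed on integrated fluorescence ratio after choline addition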
TMEM16A inh: TMEM16A chloride channel inhibitors, primary screen, cell-based, HTS. HEK293 TMEM16A/YFP iodide influx fluorescence, ionomycin. normalized B-score (activity score, 25-100; higher = stronger inhibition) at 10 µM. AID 588511, 2011. hit rate 1.2% among 310,000. Anoctamin-1 (Mus musculus), Q8BHY3;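 active means ratio plate-corrected score three or more library SD toward inhibition, starting fluorescence score within five deviations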;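 further: score derived from kinetic fluorescence span divided by baseline fluorescence per well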
CHT activ conf: CHT activators, confirmation, cell-based, membrane potential dye, duplicate. hit rate 91% among 2,500. CHT-expressing cells, membrane potential dye fluorescence (FDSS); % of choline EC20–EC90 response window; HEK293 expressing CHT LV-AA mutant; choline added at its EC20. activation, % at 10 µM. shares compounds with CHT PAM. AID 504833, 2011;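 active means primary screen active, with duplicate mean activation above negative control mean plus 3 SD, cut at about 11% in these data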
HEK293 MP dye: membrane potential response in parental HEK293 cells, counter-screen for CHT activator project, cell-based, membrane potential dye; ratio readout change at 10 µM, hits read low; hit rate 62% among 2,500; AID 623908, 2012; shares compounds with CHT PAM; membrane potential dye fluorescence (FDSS); measured after EC20 choline addition;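 active means duplicate-averaged ratio beyond 3 SD from buffer wells, up or down, though filed actives are nearly all decreases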
* hit, by the source's call; i = inactive; nt = no result given. Shown are actives, neighbours in structure and some others; about 2.3% of the full set was active somewhere.

SMILES	CHT PAM	TMEM16A act	CHT inh	TMEM16A inh	CHT activ conf	HEK293 MP dye
CC(c1ccco1)N(C(=O)c1cc(Cl)cc(Cl)c1)c1ccccn1 (stereo not given)	i	i	i	i	nt	nt
COc1ccc(-c2noc(-c3ccccc3C(=O)NCC3CCCO3)n2)cc1 (stereo not given)	i	i	i	i	nt	nt
C=CCn1c(SC(C)C(=O)NCCC2=CCCCC2)nc2ccccc2c1=O (stereo not given)	i	i	i	i	27*	i
CCN(CC)CCNC(=O)c1cc2c(-c3ccc(Cl)cc3)nn(C)c2s1	9.9*	i	i	i	33*	-21*
Cn1c(=O)c(=O)n(C)c2cc(N3CCOCC3)c(NS(=O)(=O)c3ccc([N+](=O)[O-])cc3)cc21	i	i	i	i	nt	nt
CCN(CC)CCn1c2ccc(F)cc2c2nc(C)sc21	i	i	i	i	27*	-63*
COC(=O)c1cccc(NC(=O)c2cnn(C)c2)c1	i	i	i	i	nt	nt
CCCCCCCCCCCCCCCC[N+](C)(C)CCN(Cc1ccc(OC)cc1)c1ncccn1	i	i	i	i	18*	-60*
CN(Cc1ccc(F)cc1)C(=O)c1sccc1-c1ccccc1	6.7*	i	i	i	37*	i
O=[N+]([O-])c1ccc(-c2csc3[n+]2CCS3)cc1	8.9*	i	i	i	74*	-69*
C[n+]1ccc(/C=C/c2ccccc2O)c2ccccc21	i	i	i	i	30*	-39*
CCN(CC(=O)Nc1ccccc1C(F)(F)F)C(=O)CCc1c(C)[nH]c(=O)c(C#N)c1C	i	i	i	i	nt	nt
CC1CSc2n(-c3cccc(C(F)(F)F)c3)cc(-c3ccccc3)[n+]21 (stereo not given)	i	i	i	i	50*	-31*
Cc1cccn2c(=S)[nH]nc12	nt	i	nt	nt	nt	nt
CN1CCN(C=Nc2nc3ccccc3nc2N2CCCC2)CC1	6.7*	i	i	i	26*	-52*
COc1ccccc1CN(Cc1cc2c(C)ccc(C)c2[nH]c1=O)Cc1nnnn1Cc1ccco1	6.4*	i	i	i	17*	i
O=C(NC1CCCC1)C(c1ccc(F)cc1)N(Cc1ccc(F)cc1)C(=O)c1ccn[nH]1 (stereo not given)	i	i	i	i	25*	i
COCc1cc(C)nc(SCC[N+](C)(C)CC(=O)Nc2ccccc2)c1C#N	i	i	i	i	37*	-28*
CC(=O)NCCC(=O)Nc1nc2ccc(Oc3ccccc3)cc2s1	i	i	i	i	nt	nt
CN(CC(=O)Nc1cccc(F)c1)C(=O)c1ccc(N2CCCCCC2)c([N+](=O)[O-])c1	i	i	i	i	nt	nt
Cc1ccn2cc(CCNS(=O)(=O)c3ccc4c(c3)OCCO4)nc2c1	i	i	i	i	25*	i
COc1cc(/C=C2\CCn3c2nc2cc(C(=O)O)ccc2c3=O)ccc1OC(F)F	i	i	i	i	26*	-32*
CC(C)C(=O)N1CCC2(CC1)Oc1ccc(Cl)cc1C(=O)C21CC(c2ccccc2)=NO1 (stereo not given)	i	i	i	i	6	i
O=C(NC1CCN(Cc2ccccc2)CC1)c1cc(-c2ccccn2)nc2ccccc12	7.8*	i	i	i	48*	-59*
CCCCNC(=O)c1cn(C)c2ccc(S(=O)(=O)N3CCCC3)cc2c1=O	i	i	i	i	nt	nt
CC(C)(C)c1ccc(OCC(=O)NNC(=O)CCc2ccccc2)cc1	i	i	i	i	nt	nt

Bioassay records from PubChem.
